# Screening data as filed in PubChem.
# HTT cytoprotect = qHTS Multiplex Assay to Identify Dual Action Probes in a Cell Model of Huntington: Cytoprotection (ATP); PC12 HTT-Q103 induced, cytoprotection, ATP luminescence, 40 h; Potency, µM (highest dose often 56.4 µM), for the others: cytoprotection (ATP increase), usual class: activators; actives 0.14% (n = 230,000); AID 1471, 2008; further: potency means the concentration at half of the fitted maximal effect; % of control where 0% means no effect; nearly all actives have a fitted effect of over 45% in size
#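 Cells were plated at 1500 per well in phenol red-free DMEM with 5% equine and 5% calf serum. Tebufenozide (100 nM final) and compounds were added, then ATPlite reagent, and luminescence was read.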
# CBFb-RUNX1 inh = qHTS Assay for Compounds Blocking the Interaction Between CBF-beta and RUNX1 for the Treatment of Acute Myeloid Leukemia; Runt-related transcription factor 1 (Homo sapiens) + Core-binding factor subunit beta …; AlphaScreen CBFb-His/RUNX1-biotin binding, biochemical; Potency, µM (titrated, usually from 59.8 µM), for the others: at the highest dose activity, negative = inhibition, hits mostly inhibitors; 230,000 tested, under 10 active; further: % of control where 0% means no effect
# Target sequence (Q01196 whole entry, looked up): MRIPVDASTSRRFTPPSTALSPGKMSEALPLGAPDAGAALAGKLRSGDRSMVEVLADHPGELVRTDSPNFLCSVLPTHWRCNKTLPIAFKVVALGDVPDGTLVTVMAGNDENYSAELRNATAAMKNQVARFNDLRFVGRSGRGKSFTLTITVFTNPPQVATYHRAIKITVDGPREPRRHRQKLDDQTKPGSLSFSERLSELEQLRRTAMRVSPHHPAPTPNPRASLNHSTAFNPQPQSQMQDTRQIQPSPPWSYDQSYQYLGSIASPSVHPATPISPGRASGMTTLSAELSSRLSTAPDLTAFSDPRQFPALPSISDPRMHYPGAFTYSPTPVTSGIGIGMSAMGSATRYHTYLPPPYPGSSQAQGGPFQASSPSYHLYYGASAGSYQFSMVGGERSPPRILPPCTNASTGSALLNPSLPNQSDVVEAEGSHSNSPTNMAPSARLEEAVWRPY
# Target sequence (Q13951 whole entry, looked up): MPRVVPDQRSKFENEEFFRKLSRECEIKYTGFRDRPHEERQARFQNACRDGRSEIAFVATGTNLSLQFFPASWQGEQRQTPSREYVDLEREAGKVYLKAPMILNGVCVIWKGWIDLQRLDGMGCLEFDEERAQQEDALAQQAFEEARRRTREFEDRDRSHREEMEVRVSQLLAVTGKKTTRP
#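 Read-out: AlphaScreen. Format: His-CBF-beta with biotinylated RUNX1 (30 nM each) preincubated 20 min, compound 15 min, Ni-chelate plus streptavidin beads 90 min; room temperature throughout.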
# HPGD block = qHTS Assay for Inhibitors of HPGD (15-Hydroxyprostaglandin Dehydrogenase). 15-hydroxyprostaglandin dehydrogenase [NAD(+)] (Homo sapiens), P15428. purified HPGD, NADH fluorescence kinetic, PGE2 substrate. Potency, µM, for inactives: at the highest dose activity change, negative = inhibition, most hits filed as inhibitors. actives 4.3% (n = 150,000); active means well fitted inhibition curve with a large enough effect, not every such curve was filed as active; inconclusive means small, poorly fitted or top-dose-only effect, or another doubt; inactive means no such curve, though single readings can be large or run the other way; further: potency means the concentration at half of the fitted maximal effect; on the % scale 0 is the no-effect control and ±100 the full control effect
#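 20 nM HPGD preincubated 15 min at room temperature with compound in 50 mM Tris-HCl pH 8, 0.01% Tween 20. Started with 1 mM NAD+ and 30 uM prostaglandin E2; NADH fluorescence (360/450 nm) read 5 times over 30-s intervals, last minus first.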
# HttQ103 aggreg = qHTS Multiplex Assay to Identify Dual Action Probes in a Cell Model of Huntington: Aggregate Formation (GFP); PC12 HttQ103-GFP aggregates, Acumen cytometry, 40 h; actives 1.1% (n = 220,000); Potency, µM (doses to about 46.1 µM), without a hit: at the highest dose activity change, negative = inhibition, actives largely listed as inhibitors; further: potency means the concentration at half of the fitted maximal effect; on the % scale 0 is the no-effect control and ±100 the full control effect; nearly all actives have a fitted effect of over 60% in size
#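 Quantitative HTS on tebufenozide-induced (100 nM) PC12 cells stably expressing polyQ103 Huntingtin exon 1–GFP. Reduction of bright GFP aggregates, detected by laser scanning cytometry after lysis, identified actives across the titration.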
# ALDH1A1 block = qHTS Assay for Inhibitors of Aldehyde Dehydrogenase 1 (ALDH1A1) | Purified ALDH1A1, NADH fluorescence, propionaldehyde substrate | AID 1030, 2008 | Potency, µM (series often up to 75.3 µM), for inactives: at the highest dose activity, negative = inhibition, most hits filed as inhibitors | actives 7.3% (n = 220,000); active means well fitted inhibition curve with a large enough effect, not every such curve was filed as active; inconclusive means small, poorly fitted or top-dose-only effect, or another doubt; inactive means no such curve, though single readings can be large or run the other way;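 further: potency means the concentration at half of the fitted maximal effect; plate controls were no enzyme wells and a reference inhibitor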
# PNC inhibitor = High Content Assay for Compounds that inhibit the Assembly of the Perinucleolar Compartment | activity change (PNC), negative = inhibition, % at 10 µM | AID 2417, 2010 | actives 3.1% (n = 140,000) | PC3M PTB-GFP, PNC prevalence imaging, 16 h; hits give low values;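 active means readout at or below -70, meaning at least 70% loss of cells showing the perinucleolar compartment, a nuclear body marking cancer cells; inconclusive means readout between -30 and a set limit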;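 further: plate controls were DMSO wells for no effect and camptothecin positive control wells for full effect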
#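 Compounds are pinned in duplicate onto adhered PC3M cells stably expressing GFP-tagged PTB and incubated 16 h at 37 C. Cells are then fixed, nuclei stained with Hoechst, and PNC-positive cells counted.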
# * = called active by the depositor; u = inconclusive; x = not tested or not shown; [ ] = another dose, or the depositor's remark. Sampled rows, rich in hits. Any-hit rate of the full collection: about 11%. Unless noted, the call rests on the fitted dose curve; in most records, active means well fitted curve in the direction sought with a large enough effect; inconclusive means small, poorly fitted or top-dose-only effect, or another doubt; inactive means no such curve, though single readings can be large; an effect the other way counts as inactive or inconclusive.
SMILES,HTT cytoprotect,CBFb-RUNX1 inh,HPGD block,HttQ103 aggreg,ALDH1A1 block,PNC inhibitor
O=C1CS/C(=N/N=C/c2ccccc2)N1Cc1ccco1,31%[10 µM],1%,x,23%[9.22 µM],11µM*,x
C=CCn1cc(C(=O)OC)c(=O)c2cc(S(=O)(=O)N3CCCCCC3)ccc21,-8%,-2%,x,-13%,14µM*,x
COc1ccccc1C1CC(=O)NC(SCC(=O)Nc2ccccc2)=C1C#N (configuration not stated),14%,7%,-8%,13%,u,41
CCC(C)C(=O)Nc1nc2c(s1)C(=O)CC(C)(C)C2 (configuration not stated),16%[10 µM],-1%,-24%,-11%,16µM*,-119*
COc1ncc2nc(C)c(=O)n(Cc3cccs3)c2n1,-1%,x,-14%,x,-11%,x
Cc1cc(N2CCC(C(=O)N3CCN(c4cccc(C)c4C)CC3)CC2)n2ncnc2n1,-24%,8%,-23%,-23%,4µM*,26
Cc1ccccc1-c1cc(N(C)Cc2ccco2)ncn1,-34%,x,x,x,u,x
COc1ccccc1/C=C\C=N\n1c(-c2ccc(Cl)cc2)n[nH]c1=S,-1%[10 µM],3%,13µM*,30%,35µM*,28
CCn1c(SCC(=O)N2CCCc3ccccc32)nnc1-c1cccs1,8%[10 µM],6%,-2%,-11%,-8%,u
Cc1cccc(Oc2ccccc2NC(=O)c2cnccn2)c1,-5%,6%,-17%,6%,11µM*,21
CCN(CC)S(=O)(=O)c1ccc(C(=O)NCc2n[nH]c(=S)n2-c2ccc(Cl)c(Cl)c2)cc1,-45%,-8%,x,14%,1.4µM*,x
O=C1OC2(CCCCC2)OC(=O)C1=CNc1nccs1,-2%[10 µM],0%,1%,2%,u,48
O=C(OCC1OC2OC3(CCCCC3)OC2C2OC3(CCCCC3)OC12)c1ccccc1 (configuration not stated),18%[10 µM],7%,-5%,-6%,-2%,-21
O=S1(=O)C2CC3C=CC2(CN1Cc1ccccc1)O3 (configuration not stated),x,0%,x,x,x,x
COc1ccc(/C=C/C=N/NC(=O)COc2ccc(OC)cc2)cc1,x,5%,-10%,-21%,4%,u
N#Cc1c(NC(=O)CSc2nnnn2C2CCCCC2)sc2c1CCCC2,-11%,3%,x,-12%,u,50
COC(=O)C(C(C)=O)C(NC(=O)NCc1ccccc1)c1ccccc1 (configuration not stated),10%[10 µM],8%[13.1 µM],x,x,-16%[13.5 µM],x
Cc1ccc(S(=O)(=O)/N=C2/NC(=O)/C(=C/c3ccccn3)S2)cc1,12%[10 µM],-2%,x,-20%[9.22 µM],-1%,x
Cc1ccc(S(=O)(=O)NC(C)CCc2ccccc2)cc1 (configuration not stated),6%,4%,-6%,9%,25µM*,21
CN(C)CN1CSC(=S)N(CN(C)C)C1,-16%[10 µM],x,3.2µM*,x,4µM*,x
O=C(c1cc([N+](=O)[O-])ccc1Cl)N1CCN(c2ccc([N+](=O)[O-])cc2)CC1,21%[10 µM],-4%,-26%,-7%,-5%,5
COC(=O)c1c(NC(=O)c2nc3nc(C)cc(C(F)F)n3n2)sc2c1CCC2,-33%,7%,-14%,25%,13µM*,-5
COc1ccc(-c2nnc(SCC(=O)Nc3sc4c(c3C#N)CCCC4)n2-c2ccccc2)cc1,4%[10 µM],3%,-11%,4%,u,-86*
